# Measured values from PubChem BioAssay AID651650 (Sanford-Burnham Center for Chemical Genomics, 2012).
# Biological target: Neuropilin-1 (Homo sapiens) (UniProt O14786)
# Experiment: NRP-1 b1b2 CendR peptide binding inhibitors, dose response, biochemical, FP and AlphaScreen panel (AID 651650)
# Conditions: NRP-1 b1b2 / RPARPAR peptide binding, FP or AlphaScreen; run 1, at 100 µM (top of the series)
# Neuropilin-1 (Homo sapiens), sequence (O14786 whole entry, looked up): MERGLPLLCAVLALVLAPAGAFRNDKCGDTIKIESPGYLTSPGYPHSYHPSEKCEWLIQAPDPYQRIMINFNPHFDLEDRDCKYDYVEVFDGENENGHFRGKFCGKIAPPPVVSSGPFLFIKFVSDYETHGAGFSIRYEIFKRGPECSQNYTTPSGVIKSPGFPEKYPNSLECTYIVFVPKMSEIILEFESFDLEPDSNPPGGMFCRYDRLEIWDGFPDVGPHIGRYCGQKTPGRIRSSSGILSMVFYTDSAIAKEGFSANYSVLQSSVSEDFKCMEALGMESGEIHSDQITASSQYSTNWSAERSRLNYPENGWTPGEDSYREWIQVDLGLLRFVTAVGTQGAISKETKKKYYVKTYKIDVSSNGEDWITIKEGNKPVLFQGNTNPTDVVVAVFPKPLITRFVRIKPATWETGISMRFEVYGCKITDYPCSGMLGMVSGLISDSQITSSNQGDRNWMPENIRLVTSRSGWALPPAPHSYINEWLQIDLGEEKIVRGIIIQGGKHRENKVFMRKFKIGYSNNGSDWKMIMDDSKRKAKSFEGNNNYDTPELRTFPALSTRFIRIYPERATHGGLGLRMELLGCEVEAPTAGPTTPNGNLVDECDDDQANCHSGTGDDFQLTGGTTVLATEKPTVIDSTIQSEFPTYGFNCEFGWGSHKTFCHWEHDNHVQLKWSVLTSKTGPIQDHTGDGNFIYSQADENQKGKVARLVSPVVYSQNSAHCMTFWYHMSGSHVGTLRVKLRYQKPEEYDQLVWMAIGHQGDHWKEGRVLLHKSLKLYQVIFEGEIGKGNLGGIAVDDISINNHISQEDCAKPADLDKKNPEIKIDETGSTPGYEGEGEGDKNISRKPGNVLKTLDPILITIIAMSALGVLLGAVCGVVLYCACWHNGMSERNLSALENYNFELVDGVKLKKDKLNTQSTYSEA
row,SMILES,inhibition
1,OCCCc1n[nH]c(=S)n1-c1ccccc1,31.2%
2,C=C1C[C@@]23CCC4[C@@](C)(CCC[C@@]4(C)C(=O)O)C2CC[C@]1(O)C3 (stereo partly drawn),63.6%
3,C[C@@H](C(=O)Nc1cccnc1)n1c(=O)[nH]c2ccccc2c1=O,44.7%
4,CCn1c(SCC(=O)c2ccccc2)nnc1-c1cccs1,45.2%
5,CCOC(=O)C1CCN(Cc2ccc3ccccc3c2)CC1,52.3%
6,CCC(=O)Nc1cc2c3c(c1)CCC(=O)N3CCC2,101%
7,O=C(CSC1CN(C(c2ccccc2)c2ccccc2)C1)N/N=C/c1ccccc1,53.3%
8,C#CCCOC(=O)N1C2=NC(C(=O)OC)=C(C(=O)OC)[C@@H]3N(C)c4ccccc4[C@]23C[C@H]1CO,74.8%
9,CC(C)(C)n1cnc2cc(NC(=O)c3ccccc3)ccc21,95.9%
10,COc1cc(OC)nc(NC(=O)COC(=O)c2cccc(Cl)c2)n1,98.8%
11,COC(=O)C1N[C@@H]([C@@H](NC(=O)COc2ccccc2)C(=O)NCc2ccccc2)SC1(C)C (stereo partly drawn),18.2%
12,O=C(Nc1ccc(F)cc1)c1cc(S(=O)(=O)Nc2ccc(F)cc2)cs1,2.95%
13,COC(=O)C[C@H]1c2cc(F)ccc2S(=O)(=O)N1C(C)C,29.9%
14,NS(=O)(=O)c1ccc(CNC(=S)NCc2ccc(F)cc2)cc1,42.3%
15,COc1cccc(OCCNC(=O)Nc2cc(F)c(F)cc2Cl)c1,54.1%
16,COc1ccc(-c2csc(NC(CO)c3nc4ccccc4n3CCCO)n2)cc1 (stereo not drawn),41.5%
17,COc1ccc(NC(=O)CN(C)CC(=O)Nc2cccc(F)c2)cc1Cl,71.1%
18,CC(=O)NC(c1cccc(F)c1)c1nc(-c2cccc(C(F)(F)F)c2)cs1 (stereo not drawn),9.72%
19,CCCN=C1N/C(=C\c2ccco2)C(=O)N1c1ccccc1,3.93%

row,SMILES,inhibition
1,CC(C)Cc1ccc(C(C)C(=O)Nc2ccc(O)cc2)cc1 (stereo not drawn),34.6%
2,CSc1nc2ccccc2c(=O)n1C1CCOC(C)(C)C1 (stereo not drawn),19.3%
3,c1ccc2c(CNc3ccc(CNc4ncn[nH]4)cc3)cccc2c1,25.6%
4,C=C1CCN([C@@H](CC(C)C)C(=O)NCCC(C)C)S(=O)(=O)c2ccccc21,35.9%
5,COc1cc(C(=O)NCc2ccccc2)cc(Br)c1OC,-10%
6,CC(C)(C)c1nc(SCC(=O)NCc2ccco2)c2ccccc2n1,44.2%
7,CCOC(=O)C1=C(O)C(=O)N(c2ccccc2)C1c1cccc([N+](=O)[O-])c1 (stereo not drawn),26.5%
8,COc1ccc(NC(=O)C(C)Sc2ccccc2)cc1 (stereo not drawn),13.5%
9,Cc1cn([C@H]2C[C@H](O)[C@@H](CCC(=O)NCCc3ccc4ccccc4c3)O2)c(=O)[nH]c1=O,22.6%
10,COc1ccc(C(O)c2nc(-c3ccc4ccccc4c3)cs2)cc1 (stereo not drawn),26.1%
11,Cc1cc2c(=O)[nH]cnc2s1,13.4%
12,CN1C(=O)c2oc3ccccc3c(=O)c2C1c1ccccn1 (stereo not drawn),82.2%
13,O=C(NCCN1CCOCC1)c1cc(-c2ccc(F)cc2)on1,17.9%
14,Cc1cc(C)n2c(SCC(=O)Nc3cccc(S(N)(=O)=O)c3)nnc2n1,-5.38%
15,CC#CCN(Cc1ccco1)C(=O)C1CCC(=O)N(Cc2ccccc2F)C1 (stereo not drawn),24.4%
16,NC(=O)CC[C@H](NC(=O)c1ccc(F)cc1)C(=O)N1CCN(Cc2ccc3c(c2)OCO3)CC1,28.6%
17,c1ccc2c(c1)CCCN2Cc1nnnn1CC1CCCO1 (stereo not drawn),48.9%
18,CCN(CC(=O)NCc1cccs1)S(=O)(=O)c1ccc(C(C)C)cc1,1.66%
19,C=C(C)C1CC=C(C)/C(=N\NC(=O)CNc2ccccc2OC)C1 (stereo not drawn),-8.81%
